# Assay results from PubChem BioAssay.
# Several values for one entry are separate records, joined by “and”; a condition that tells them apart may be missing. Equal entries are not always repeated. Records with an inconclusive call do not appear. Activity calls are given as the source filed them.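 The calls were made as follows, unless noted: active = normalized viability below 100% at a tested concentration; inactive = the rest.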
# Experiments:
# [1] = system: Aerobactin synthetase IucA (Klebsiella pneumoniae); assay: inhibition of K. pneumoniae IucA enzyme – biochemical, Tocris library, absorbance (AID 1345561; call rule not given here;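 also: 100% = enzyme without compound and 0% = no enzyme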); settings: purified IucA enzyme assay, absorbance (OD) read-out; stronger effect = lower value;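 tested at 8 µM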
# [2] = viability loss in pontine glioma line – cell-based, SU-DIPG-XVII, MIPE5.0, CellTiter-Glo, qHTS, dose response (AID 1347060; cut-off not given, nearly all actives have AC50 up to about 26 µM;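 as to AC50: cells exposed to compound for 48 hours before viability readout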); settings: CellTiter-Glo ATP luminescence
# [3] = viability loss in pontine glioma line – cell-based, SU-DIPG-IV, MIPE4.0, CellTiter-Glo, qHTS, dose response (AID 1347063; cut-off not given, nearly all actives have AC50 up to about 30 µM;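 also: compound exposure lasted 48 hours before the viability readout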); settings: CellTiter-Glo ATP luminescence
# [4] = viability loss with induced miR-34 in A549 – imaging, A549 dox-inducible miR-34, nuclei and caspase counts, primary screen (AID 1347080;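 active = compounds whose cell count with miR-34 switched on is under 0.7 times the count with it off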); settings: A549 miR-34 inducible, Hoechst nuclei count, 48 h
# [5] = MELAS cybrid and Rieske KO viability enhancers – cell-based, MELAS cybrids, Rieske KO mouse fibroblasts, CellTiter-Glo, primary screen (AID 1508586;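 active = mean z-score across replicates of 1.96 or higher in either the MELAS or the Rieske mutant cell line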;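 also: z relative to plate mean and SD of compound and empty wells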); settings: low glucose
# [6] = galactose survival enhancers in mitochondrial complex I cybrids – cell-based, galactose medium, ATP luminescence, primary screen (AID 1645843;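 active = z-score of at least 1.8 in each of two replicates, scored against plate mean and spread of sample wells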;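 also: positive z means more ATP and so rescue of galactose-driven cybrid death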); settings: complex I mutant cybrid cells, 72 h, stronger effect = higher value
# [7] = P. berghei load reduction in hepatocytes – cell-based, HepG2, luciferase luminescence, HepG2 viability, primary screen (AID 624349; in the data active = parasite load remaining mostly below about 12%, no sharp cut-off; inactive = mostly above about 10%;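 also: 100% = mean of DMSO negative control wells on the same plate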); settings: P. berghei liver stage in HepG2, luciferase luminescence, concentration not given here; parasite load remaining: stronger effect = lower value; viability: measured here: HepG2 viability without parasites
# [8] = viability loss in pontine glioma line – cell-based, SU-DIPG-XIII, MIPE4.0, CellTiter-Glo, qHTS, dose response (AID 1347061; cut-off not given, nearly all actives have AC50 up to about 37 µM;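 also: cells exposed to compound for 48 hours before readout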); settings: CellTiter-Glo ATP luminescence
# [9] = viability loss in pontine glioma line – cell-based, JHH-DIPG-1, MIPE4.0, CellTiter-Glo, qHTS, dose response (AID 1347062; cut-off not given, nearly all actives have AC50 up to about 27 µM); settings: JHH-DIPG-1 viability, CellTiter-Glo ATP luminescence
# [10] = growth inhibition of DIPG cells – cell-based, MIPE4.0 library, CellTiter-Glo luminescence, qHTS (AID 1347066; cut-off not given, nearly all actives have AC50 up to about 30 µM;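 also: cells exposed to compound for 48 hours before readout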); settings: SU-DIPG-VI viability, CellTiter-Glo ATP luminescence
# [11] = JHH-DIPG-1 glioma cell viability, MIPE5.0 library, CellTiter-Glo luminescence, qHTS (AID 1347067; cut-off not given, nearly all actives have AC50 up to about 26 µM;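 also: cells exposed to compound for 48 hours before readout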); settings: JHH-DIPG-1 glioma viability, CellTiter-Glo ATP luminescence
# [12] = compounds altering HSF1 focus formation in cells – imaging, Selleck Cancer Library (AID 1347162; in the data active = plate-normalised HSF1 focus index below about 0.46); settings: human cells, HSF1 nuclear foci imaging, at 10 µM; SSMD: measured here: HSF1 foci SSMD mean; cell count: measured here: cell number; plate-normalised HSF1 focus index: stronger effect = lower value
# [13] = drug combination growth inhibition, ovarian cancer – cell-based, oncology-focused library, rucaparib conditional, profiling panel (AID 1508598); settings: patient-derived ovarian cancer cells, CellTiter-Glo viability, 144 h, stronger effect = lower value
# [14] = viability loss in pontine glioma line – cell-based, SU-DIPG-XIII, MIPE5.0, CellTiter-Glo, qHTS, dose response (AID 1347064; cut-off not given, nearly all actives have AC50 up to about 23 µM;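 as to AC50: cells exposed to compound for 48 hours before the viability read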); settings: CellTiter-Glo ATP luminescence
# [15] = viability loss in pontine glioma line – cell-based, SU-DIPG-XXV, MIPE5.0, CellTiter-Glo, qHTS, dose response (AID 1347065; cut-off not given, nearly all actives have AC50 up to about 26 µM;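 also: cells exposed to compound for 48 hours before ATP readout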); settings: CellTiter-Glo ATP luminescence
# [16] = stronger effect = lower value, cell number ratio, induced over uninduced
# [17] = measured here: relative caspase fold change +Dox/-Dox
# [18] = measured here: total cells with miR-34 induction, stronger effect = lower value
# [19] = measured here: total cells without miR-34 induction
# [20] = MELAS cybrid survival, CellTiter-Glo 48 h, stronger effect = higher value
# [21] = Rieske KO mouse fibroblast survival, CellTiter-Glo 72 h
compound,measurement,setting,value
CCc1c2c(nc3ccc(O)cc13)-c1cc3c(c(=O)n1C2)COC(=O)[C@]3(O)CC,remaining activity,[1],107% (inactive)
same,AC50,[2],0.00833 µM (active)
same,AC50,[3],0.0296 µM (active)
same,fold change,[4]; [16],0.769 (inactive) and 0.994 (inactive)
same,fold change,[4]; [17],3.45 and 2.11
same,cell count,[4]; [18],1510 and 2070
same,cell count,[4]; [19],1960 and 2080
same,z-score,[5]; [20],0.182 (inactive)
same,z-score,[5]; [21],-0.363
same,z-score,[6],-0.66 (inactive)
O=c1cc(-c2cccc3c2Sc2ccccc2S3)oc(N2CCOCC2)c1,parasite load remaining,[7],39.8% (inactive)
same,viability,[7],161%
same,remaining activity,[1],94.8% (inactive)
same,outcome,[2],inactive
same,outcome,[8],inactive
same,outcome,[9],inactive
same,outcome,[10],inactive
same,outcome,[11],inactive
same,fold change,[4]; [16],0.936 (inactive) and 1.01 (inactive)
same,fold change,[4]; [17],1.11 and 2.27
same,cell count,[4]; [18],5990 and 5760
same,cell count,[4]; [19],6400 and 5730
same,SSMD,[12],2.97
same,cell count,[12],6680
same,plate-normalised HSF1 focus index,[12],1.15 (inactive)
same,z-score,[5]; [20],-0.376 (inactive)
same,z-score,[5]; [21],1.02
same,viability,"[13]; at 0.000305 µM, OCI-C5x cells, with rucaparib 10 µM, 100% = cells with rucaparib alone",113% (inactive)
same,viability,"[13]; at 0.000305 µM, OCI-C5x cells, without rucaparib",119% (inactive)
same,viability,"[13]; at 0.000305 µM, OCI-P5x cells, with rucaparib 20 µM, 100% = cells with rucaparib alone",105% (inactive)
same,viability,"[13]; at 0.000305 µM, OCI-P5x cells, without rucaparib",109% (inactive)
same,viability,"[13]; at 0.00122 µM, OCI-C5x cells, with rucaparib 10 µM, 100% = cells with rucaparib alone",122% (inactive)
same,viability,"[13]; at 0.00122 µM, OCI-C5x cells, without rucaparib",121% (inactive)
same,viability,"[13]; at 0.00122 µM, OCI-P5x cells, with rucaparib 20 µM, 100% = cells with rucaparib alone",104% (inactive)
same,viability,"[13]; at 0.00122 µM, OCI-P5x cells, without rucaparib",106% (inactive)
same,viability,"[13]; at 0.00488 µM, OCI-C5x cells, with rucaparib 10 µM, 100% = cells with rucaparib alone",118% (inactive)
same,viability,"[13]; at 0.00488 µM, OCI-C5x cells, without rucaparib",119% (inactive)
same,viability,"[13]; at 0.00488 µM, OCI-P5x cells, with rucaparib 20 µM, 100% = cells with rucaparib alone",100% (inactive)
same,viability,"[13]; at 0.00488 µM, OCI-P5x cells, without rucaparib",103% (inactive)
same,viability,"[13]; at 0.0195 µM, OCI-C5x cells, with rucaparib 10 µM, 100% = cells with rucaparib alone",117% (inactive)
same,viability,"[13]; at 0.0195 µM, OCI-C5x cells, without rucaparib",132% (inactive)
same,viability,"[13]; at 0.0195 µM, OCI-P5x cells, with rucaparib 20 µM, 100% = cells with rucaparib alone",98% (active)
same,viability,"[13]; at 0.0195 µM, OCI-P5x cells, without rucaparib",64.5% (active)
same,viability,"[13]; at 0.0781 µM, OCI-C5x cells, with rucaparib 10 µM, 100% = cells with rucaparib alone",116% (inactive)
same,viability,"[13]; at 0.0781 µM, OCI-C5x cells, without rucaparib",119% (inactive)
same,viability,"[13]; at 0.0781 µM, OCI-P5x cells, with rucaparib 20 µM, 100% = cells with rucaparib alone",106% (inactive)
same,viability,"[13]; at 0.0781 µM, OCI-P5x cells, without rucaparib",103% (inactive)
same,viability,"[13]; at 0.313 µM, OCI-C5x cells, with rucaparib 10 µM, 100% = cells with rucaparib alone",108% (inactive)
same,viability,"[13]; at 0.313 µM, OCI-C5x cells, without rucaparib",126% (inactive)
same,viability,"[13]; at 0.313 µM, OCI-P5x cells, with rucaparib 20 µM, 100% = cells with rucaparib alone",91.8% (active)
same,viability,"[13]; at 0.313 µM, OCI-P5x cells, without rucaparib",105% (inactive)
same,viability,"[13]; at 1.25 µM, OCI-C5x cells, with rucaparib 10 µM, 100% = cells with rucaparib alone",111% (inactive)
same,viability,"[13]; at 1.25 µM, OCI-C5x cells, without rucaparib",127% (inactive)
same,viability,"[13]; at 1.25 µM, OCI-P5x cells, with rucaparib 20 µM, 100% = cells with rucaparib alone",108% (inactive)
same,viability,"[13]; at 1.25 µM, OCI-P5x cells, without rucaparib",107% (inactive)
same,viability,"[13]; at 5 µM, OCI-C5x cells, with rucaparib 10 µM, 100% = cells with rucaparib alone",88.8% (active)
same,viability,"[13]; at 5 µM, OCI-C5x cells, without rucaparib",131% (inactive)
same,viability,"[13]; at 5 µM, OCI-P5x cells, with rucaparib 20 µM, 100% = cells with rucaparib alone",66.3% (active)
same,viability,"[13]; at 5 µM, OCI-P5x cells, without rucaparib",27.9% (active)
same,z-score,[6],-0.18 (inactive)
CCC(C)N(C)C(=O)c1cc2ccccc2c(-c2ccccc2Cl)n1 (stereo not given),remaining activity,[1],91.6% (inactive)
same,outcome,[2],inactive
same,outcome,[9],inactive
same,outcome,[14],inactive
same,outcome,[15],inactive
same,outcome,[11],inactive
same,fold change,[4]; [16],0.969 (inactive) and 0.89 (inactive)
same,fold change,[4]; [17],1.99 and 1.15
same,cell count,[4]; [18],8810 and 6770
same,cell count,[4]; [19],9100 and 7610
same,z-score,[6],0.245 (inactive) and 0.79 (inactive)
COc1ccc(CCN(C)CCCOc2ccc(S(=O)(=O)c3c(C(C)C)c4ccccc4n3C)cc2)cc1OC,remaining activity,[1],115% (inactive)
same,AC50,[2],18.6 µM (active)
same,AC50,[14],23.5 µM (active)
same,AC50,[15],9.34 µM (active)
same,outcome,[10],inactive
same,AC50,[11],10.5 µM (active)
same,fold change,[4]; [16],1.02 (inactive)
same,fold change,[4]; [17],0.864
same,cell count,[4]; [18],222
same,cell count,[4]; [19],219
same,SSMD,[12],-4.23
same,cell count,[12],5740
same,plate-normalised HSF1 focus index,[12],0.749 (inactive)
same,z-score,[6],-1.04 (inactive)
